Results on 85 molecules are retold here after PubChem BioAssay AID588405 (Sanford-Burnham Center for Chemical Genomics, 2011).

About 6,200 (1.7%) of roughly 360,000 compounds were called active. The sample as a whole holds a higher share of actives than the screen did. Unmarked numbers belong to inactive results.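 How the source made its calls: active means inhibition of at least 50% at 20 µM; inactive means the rest.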

This assay is described as follows: Peg3 promoter-driven luciferase inhibitors, primary screen, cell-based, HeLa, luciferase luminescence (AID 588405). The settings on record: HeLa PEG-Prom luciferase reporter, overnight, at 20 µM, hits give high values.
On to `CCCCC[C@@H]1C=C(C(=O)OCC)[C@H](c2ccccc2)N1S(=O)(=O)c1ccc(C)cc1`, for which the inhibition (in general, the drop in the measured response relative to a control, in per cent) is 12.8%.

For the molecule `CCOC(=O)/C=C/C(=O)OCC(=O)NC(c1ccccc1)c1ccccc1`, the inhibition was 66.3% (active).

Regarding `COc1cc(C(=O)NNC(=O)c2ccc(S(=O)(=O)N3CCCCC3)cc2)cc(OC)c1OC`, the inhibition was 3.84%.

As to `Cc1cc(=O)oc2cc(OCC(=O)Nc3nnc(C4CC4)s3)ccc12`, the inhibition is 2.23%.

Take `NC(Cc1ccccc1)c1csc(Nc2cc(Oc3ccccc3)ncn2)n1` (stereo not given): the inhibition was 54.6% (active).

For the molecule `COCc1c(C(=O)N/N=C\c2cccnc2)nnn1-c1nonc1N`, the inhibition is 10.8%.

`O=C(Nc1ccc(F)cc1)c1ccc(S(=O)(=O)NCc2cccnc2)cc1`: the inhibition was -20.7%.

Turning to `O=C(N/N=C/c1ccccn1)C12CC3CC(CC(C3)C1)C2`, the inhibition was -8.28%.

Regarding `O=C(C1=C(O)C(=O)N(CCOCCO)C1c1ccccn1)c1cccs1` (stereo not given), the inhibition was -2.88%.

Turning to `COC(=O)c1cc(NC2c3ccccc3C(=O)N2c2ccc(Cl)cn2)cc(C(=O)OC)c1` (stereo not given), the inhibition is -65.5%.

Consider `O=C(Nc1ccc(S(=O)(=O)Nc2nccs2)cc1)c1cc(-c2ccncc2)nc2ccccc12`, for which the inhibition is 11.9%.

Take `CCOC(=O)C1=C(CC)OC(N)=C(C#N)C1c1ccc(F)cc1F` (stereo not given): the inhibition is 8.52%.

For `Cc1ccc(C(O)c2ncc(-c3ccccc3F)[nH]2)cc1F` (stereo not given), the inhibition is -67.5%.

Take `CN(Cc1cccs1)C(=O)CN1C(=O)c2ccccc2S1(=O)=O`: the inhibition is -42.7%.

In the case of `C=CC[C@@H](CC(=O)N[C@@H](CO)Cc1ccccc1)C(=O)N[C@H](COC(=O)[C@H](CC=C)CC(=O)OC(C)(C)C)Cc1ccccc1`, the inhibition is 59.8% (active).

Turning to `CCN(CC)CCNC(=O)Cn1cnc2sc(C)c(S(=O)(=O)N3CCOCC3)c2c1=O`, the inhibition is -0.66%.

Regarding `CCCC(=O)N1CCC1(C)C(=O)Nc1ccc(-n2cncn2)cc1` (stereo not given), the inhibition is 5.62%.

On to `Cc1nc2c(OCc3ccc(Cl)cc3)cccn2c1N(C)Cc1cccs1`, for which the inhibition was 6.73%.

In the case of `N#Cc1cccc(NC(=O)c2cc(C3CCCCN3C(=O)CCc3ccccc3)on2)c1` (stereo not given), the inhibition was 23.6%.

With `OC[C@@H]1CN(Cc2ccc(-c3ccccc3)cc2)C[C@H](n2cnc3c(NC4CCCC4)ncnc32)O1`, the inhibition was 19.6%.

Consider `COc1cncc(-c2cnc3sc(NCCc4ccccn4)nn23)c1`, for which the inhibition is 37.3%.

Turning to `CC(C)(CCl)C(=O)Nc1ccc(Sc2ccc(F)cc2)cc1`, the inhibition was -14%.

With `CC1(C(=O)O)CCCN(C(=O)/C=C/c2ccccc2)C1` (stereo not given), the inhibition is 5.91%.

As for `CN1OC[C@@H]2CN(S(=O)(=O)c3cccc(C(F)(F)F)c3)[C@H](c3ccc(-c4cc5ccccc5o4)cc3)C[C@@H]21`, the inhibition was 68.8% (active).

For the molecule `CN1OC[C@@H]2CN(C(=O)c3cccc4ccccc34)[C@H](c3ccc(N4CCCCC4)cc3)C[C@@H]21`, the inhibition is 1%.

Take `COC(=O)CC1=NN(c2ccccc2)C(=O)C1`: the inhibition was 5.53%.

Turning to `Cc1csc(=O)n1CC(=O)OCC(=O)N(CC(C)C)c1c(N)n(Cc2ccccc2)c(=O)[nH]c1=O`, the inhibition was -11.2%.

Take `N#CCCN(C(=O)COC(=O)C1CCN(c2ccc(C(F)(F)F)cn2)CC1)c1ccc(F)cc1`: the inhibition was -15.9%.

Take `COc1ccc(C(=O)/C=C/c2ccc(-c3ccccc3)cc2)cc1CSCC(=O)O`: the inhibition was 98.8% (active).

For the molecule `CC1(C(=O)NS(=O)(=O)c2ccccc2)CCN1C(=O)C1CCCCC1` (stereo not given), the inhibition is -0.02%.

`O=C1C=CC(=O)N1c1ccc(N2CCCCC2)cc1`: the inhibition was 108% (active).

For `Cc1nc(Nc2ccc3c(c2)OCCO3)c2nnn(Cc3ccccc3Cl)c2n1`, the inhibition is 54.7% (active).

`COc1cccc(CN2CCC(C(=O)NC(c3ccc4c(c3)OCO4)c3ccccn3)CC2)c1` (stereo not given): the inhibition was -0.88%.

Turning to `CCOC(=O)C1=CC[C@@H](c2ccncc2)N(S(=O)(=O)c2ccc(C)cc2)C1`, the inhibition was 27.8%.

As to `O=C(/C=C/c1ccc([N+](=O)[O-])o1)NNC(=O)c1ccc(F)cc1`, the inhibition is 99.4% (active).

Take `CCOC(=O)C(=Cc1ccccc1)C(=O)c1ccccc1`: the inhibition was 103% (active).

Regarding `CCc1nc2ccc(C(=O)N(C)Cc3ccco3)cn2c1N(C)C(=O)Cc1ccccc1`, the inhibition was 8.02%.

As for `CNC(=O)C1CC(=O)N(Cc2ccc3c(c2)OCO3)C(=Nc2ccc(F)cc2)S1` (stereo not given), the inhibition is -64.3%.

`CC1(C(=O)NCc2ccc3c(c2)OCO3)CCN1CCc1ccccc1` (stereo not given): the inhibition is -5.32%.

`O=C(NNC(=O)c1ccccc1O)c1ccccc1O`: the inhibition was 23.7%.

In the case of `Cc1ccc(F)c(S(=O)(=O)NC(=O)C2(C)CCN2C(=O)c2ccco2)c1` (stereo not given), the inhibition is -1.32%.

As for `Cc1ccc(-n2c(-c3ccc(Cl)cc3)n[nH]c2=S)cc1`, the inhibition was 17.7%.

Take `CC(C)NC(=O)C1(C)CCCCCN1C(=O)c1ccc(-c2ccccc2)cc1` (stereo not given): the inhibition was -0.82%.

On to `CCC(=O)Nc1nc(C)c(C(=O)Nc2cccc(Cl)c2)s1`, for which the inhibition is -28.7%.

Take `CN(CCO)c1ccc(/C=N/Nc2nncc3ccccc23)cc1`: the inhibition is 63.9% (active).

`CCOc1ccc2[nH]c(=S)sc2c1`: the inhibition was -57%.

As to `N#Cc1ccc(-c2ccc3nccn3c2)cc1`, the inhibition is -24.7%.

In the case of `CC(C)Cn1c(N)c(C(=O)COC(=O)C2CCCN2C(=O)c2cccs2)c(=O)n(C)c1=O` (stereo not given), the inhibition was 8.57%.

Take `OC(CNCC1CCCO1)Cn1c2ccc(Br)cc2c2cc(Br)ccc21` (stereo not given): the inhibition is 104% (active).

Turning to `COc1ccc(C2CC(c3ccccc3)=NN2C(=O)c2ccc(Cl)c([N+](=O)[O-])c2)cc1` (stereo not given), the inhibition was 72.4% (active).

`NC(c1ccccc1)c1csc(NC(=O)Nc2cccc(C(F)(F)F)c2)n1` (stereo not given): the inhibition is 113% (active).

Take `CCc1nc2ccc(C(=O)N3CCC(O)(Cc4ccccc4)CC3)cn2c1N(C)C(=O)Cc1ccccc1`: the inhibition was 4.95%.

Take `CCOc1ccc(-c2nc(N)ncc2-c2ccccc2OC)c(O)c1`: the inhibition is 1.53%.

Turning to `CSCCC(NS(=O)(=O)c1ccc2c(c1)oc(=O)n2C)C(=O)NC1CCCc2ccccc21` (stereo not given), the inhibition was 3.82%.

`COCCNC(=O)C1CCCN(Cc2ccccc2Cl)CC1` (stereo not given): the inhibition is 5.2%.

Consider `CC(=O)Nc1cc(-c2ccccc2F)cn2c(-c3cccc(C(F)(F)F)c3)cnc12`, for which the inhibition is 25%.

Turning to `CCCNC(=S)N1CCC(NC(=O)C23CC4CC(CC(C4)C2)C3)CC1`, the inhibition was 8.28%.

Consider `CC1(C(=O)NS(=O)(=O)Cc2cccc(Cl)c2)CCN1C(=O)Cc1ccc(Cl)cc1Cl` (stereo not given), for which the inhibition is -1.37%.

On to `Cc1cc(C)cc(NS(=O)(=O)Cc2ccccc2)c1`, for which the inhibition is -13.5%.

On to `COc1ccc(C2CC(c3ccccc3)=NN2C(=O)CSc2nccc(=O)[nH]2)cc1` (stereo not given), for which the inhibition is -109%.

With `Cc1ccc(NC(=O)Nc2cc(-c3ccccc3)nn2C)cc1Cl`, the inhibition is 4.66%.

For `COC(=O)c1ccc2nc(-c3ccc(Cl)cc3)c(Cc3cccc(F)c3)n2c1`, the inhibition was -38.1%.

Consider `CCOC(=O)N1CCN(C(=O)c2n[nH]c(=O)c3ccccc23)CC1`, for which the inhibition is 6.99%.

With `COC(=O)c1ccc(CN2C(=O)C(Cc3ccccc3)ON=C2c2ncccc2C)o1` (stereo not given), the inhibition was 3.64%.

`CCCCNc1c(-c2cccc(Sc3ccc(OC)cc3)c2)nc2ccccn12`: the inhibition was 92.9% (active).

On to `CCOc1c2ccc(C(=O)NCc3ccc4c(c3)OCO4)cc2nn1C`, for which the inhibition was -10.3%.

For the molecule `Cc1ccc(O)c(/C=N/NC(=O)COc2ccc3c(C)cc(=O)oc3c2)c1`, the inhibition is 66.5% (active).

`COc1ccc(CC(N)c2csc(NC(=O)Cc3ccccc3)n2)cc1` (stereo not given): the inhibition was 49.7%.

On to `CN1CCN(c2ccc(NC(=O)c3ccc4c(c3)[nH]c(=O)n4Cc3ccc(F)cc3)cc2)CC1`, for which the inhibition was 24.3%.

In the case of `COc1ccccc1/C=C/C=N/NC(=O)CN1CCN(Cc2ccccc2)CC1`, the inhibition was 3.31%.

In the case of `CC1(C(=O)NS(=O)(=O)c2cccs2)CCN1C(=O)Cc1ccc(-c2ccccc2)cc1` (stereo not given), the inhibition was 1.06%.

For the molecule `COc1ccc(C(=O)N2CCCCC2c2cc(C(=O)Nc3ccc(F)c(Cl)c3)no2)cc1` (stereo not given), the inhibition is 11.5%.

As for `CCOc1cc(NS(=O)(=O)c2ccc(OC)cc2)c(OCC)cc1NC(C)=O`, the inhibition was 11.6%.

For the molecule `CCCNC(=O)C1(C)CCN1C(=O)Cc1ccc(-c2ccccc2)cc1` (stereo not given), the inhibition was -9.6%.

For `COc1ccc(NC(=O)CN2C(=O)NC(C)(c3ccccc3)C2=O)cn1` (stereo not given), the inhibition is 1.66%.

Take `Cc1cccc(C)c1Cn1c(C)c(C(=O)NCc2cccc(Cl)c2)sc1=O`: the inhibition was 0.34%.

For `CC(=O)N(CN1C(=O)C2CC=CCC2C1=O)c1cccc(Cl)c1` (stereo not given), the inhibition is 12%.

For `COC(=O)c1c(C)[nH]c(C(=O)/C=C/c2ccc(Cl)cc2)c1C`, the inhibition was -126%.

`COc1ccccc1Nc1ncnc2c1oc1ccccc12`: the inhibition was -388%.

For the molecule `CC(C)(C)CC(=O)Nc1nnc(SCC(=O)NCc2cccs2)s1`, the inhibition was 9.91%.

For the molecule `Cc1noc(C)c1COc1ccc(C(=O)NCCOc2ccccc2)cc1`, the inhibition is -115%.

On to `Cc1nc(N=C(N)N)nc2c(C)cccc12`, for which the inhibition was 20.3%.

Regarding `COc1ccc(C(NC(=O)C2CCN(CCCc3ccccc3)CC2)c2cccs2)cc1` (stereo not given), the inhibition was 2.75%.

Take `O=C(CCl)N(Cc1cccc([N+](=O)[O-])c1)c1cccc(Cl)c1`: the inhibition was 109% (active).

In the case of `O=C(NCCN1CCOCC1)c1ccccc1N1C(=O)[C@@H]2Cc3c([nH]c4ccccc34)C(c3cccc(Cl)c3)N2C1=O` (stereo not given in full), the inhibition is 20.3%.
